# Test results as given in PubChem BioAssay (EPA / NIEHS).
# Where “and” joins values, the source holds several entries; their conditions need not be identical. Identical values can stand only once. Results filed as inconclusive are left out. A structure can be active in one record and inactive in another. Calls of active or inactive are those of the source. The calls were made as follows, unless noted: active = hit-call score of the fitted dose curve at least 0.9, where 1 is the maximum; inconclusive = response in the unintended direction; inactive = score below 0.9.
# How the values were obtained:
# [1] = molecular target: Estrogen receptor (Homo sapiens) (UniProt P03372); experiment: OT_ERa_GFPERaERE_0480: Odyssey Thera (OT) 8-hour HeLa Transcription Induction Assay for Estrogen Receptor (AID 2283381; active = hit-call score of the fitted dose curve at least 0.9, where 1 is the maximum; inactive = score below 0.9)
# Procedure, shortened: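 An 8 h HeLa transcription-induction format with a GFP reporter under ERE control, read by fluorescence microscopy; single endpoint fitted positively with DMSO as baseline.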
# [2] = molecular target: Estrogen receptor (Homo sapiens) (UniProt P03372); experiment: OT_ERa_GFPERaERE_0120: Odyssey Thera (OT) 2-hour HeLa Transcription Induction Assay for Estrogen Receptor (AID 2283382)
# Procedure, shortened: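 Two-hour compound treatment of HeLa cells preceded microscopy imaging of an inducible fluorescent reporter. Image-based quantification gave one endpoint, analysed for signal increase relative to DMSO controls.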
# [3] = molecular target: Bile acid receptor (Homo sapiens) (UniProt Q96RI1); experiment: OT_FXR_FXRSRC1_1440: Odyssey Thera (OT) 24-hour HEK293T Protein-Complementation Assay for Farnesoid X receptor/SRC-1 Co-activator (AID 2283384)
# Procedure, shortened: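 Single endpoint, analysed for increased fluorescence against DMSO controls. HEK293T cells carrying FXR and SRC-1 linked to complementary reporter halves were exposed to chemicals for 24 h before reading.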
# [4] = molecular target: Retinoic acid receptor RXR-alpha (Homo sapiens) (UniProt P19793); experiment: OT_NURR1_NURR1RXRa_0480: Odyssey Thera (OT) 8-hour HEK293T Protein Complementation Assay for Nurr1/retinoid X receptor (RXR) (AID 2283385)
# Procedure, shortened: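 Gain in fluorescent complementation signal over DMSO, measured 8 hours after chemical dosing of human kidney HEK293T cells, indicated enhanced Nurr1–RXRα association.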
# [5] = molecular target: Retinoic acid receptor RXR-alpha (Homo sapiens) (UniProt P19793); experiment: OT_NURR1_NURR1RXRa_1440: Odyssey Thera (OT) 24-hour HEK293T Protein Complementation Assay for Nurr1/retinoid X receptor (RXR) (AID 2283386)
# Procedure, shortened: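 Cell-based binding reporter: HEK293T cells, 24 h exposure, fluorescence-detected fragment complementation, DMSO as baseline.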
# [6] = molecular target: Peroxisome proliferator-activated receptor gamma (Homo sapiens) (UniProt P37231); experiment: OT_PPARg_PPARgSRC1_0480: Odyssey Thera (OT) 8-hour Protein-Complementation Assay for Peroxisome Proliferator-activated Receptor Gamma / SRC-1 Co-activator (AID 2283387);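 also: nuclear to cytoplasmic split Venus YFP fluorescence ratio reporting PPARg SRC-1 interaction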
# Procedure, shortened: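 Read-out: 488 nm N/C fluorescence ratio from complemented Venus YFP fragments, ≥350 cells per image, gain-of-signal fitted against DMSO baseline. Fusions of PPARg/SRC-1 with IFP1/IFP2 expressed transiently in HEK293T; compounds applied 8 h.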
# [7] = CEETOX_H295R_11DCORT: CeeTox H295R High-throughput Steroidogenesis Assay for 11-Deoxycortisol (11DCORT) (AID 2283432; active = hit-call score of the fitted dose curve at least 0.9, where 1 is the maximum; inactive = score below 0.9;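 as to AC50: 11-deoxycortisol secreted into the medium measured by LC-MS/MS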); settings: actives raise or lower the signal
# Procedure, shortened: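 H295R cells; 10 uM forskolin prestim 48 h; compound in 0.1% DMSO 48 h; media extracted with MTBE; 11-deoxycortisol by LC-MS/MS, 7-point standard curve; gain/loss vs DMSO baseline; viability by MTT in same wells.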
# [8] = CEETOX_H295R_OHPREG: CeeTox H295R High-throughput Steroidogenesis Assay for OH-Pregnenolone (OHPREG) (AID 2283434; active = hit-call score of the fitted dose curve at least 0.9, where 1 is the maximum; inactive = score below 0.9); settings: actives raise or lower the signal
# Procedure, shortened: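 Secreted 17alpha-hydroxypregnenolone measured by HPLC-MS/MS after liquid-liquid extraction. Human adrenal H295R cells received 48 h forskolin (10 uM) stimulation before 48 h chemical exposure at 0.1% final DMSO; MTT viability in same wells; bidirectional fit against DMSO.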
# [9] = molecular target: Bile acid receptor (Homo sapiens) (UniProt Q96RI1); experiment: OT_FXR_FXRSRC1_0480: Odyssey Thera (OT) 8-hour HEK293T Protein-Complementation Assay for Farnesoid X receptor/SRC-1 Co-activator (AID 2283383)
# Procedure, shortened: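 Readings were taken 8 h after dosing HEK293T cells in a split-reporter complementation format pairing FXR with SRC-1. Increased fluorescence relative to DMSO-treated wells defined activity.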
# [10] = molecular target: Peroxisome proliferator-activated receptor gamma (Homo sapiens) (UniProt P37231); experiment: OT_PPARg_PPARgSRC1_1440: Odyssey Thera (OT) 24-hour Protein-Complementation Assay for Peroxisome Proliferator-activated Receptor Gamma/ SRC-1 Co-activator (AID 2283388);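 also: nuclear to cytoplasmic ratio of reconstituted Venus YFP fluorescence in fixed imaged cells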
# Procedure, shortened: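 Readout is the 488 nm N/C fluorescence ratio from fixed, Draq5-stained HEK293T cells after 24 h compound exposure. Cells carried transiently transfected PPARg and SRC-1 fused to Venus fragments, transfected 48 h before treatment.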
# Sequence of Peroxisome proliferator-activated receptor gamma (Homo sapiens) (P37231 whole entry, looked up, the tested form may be a part): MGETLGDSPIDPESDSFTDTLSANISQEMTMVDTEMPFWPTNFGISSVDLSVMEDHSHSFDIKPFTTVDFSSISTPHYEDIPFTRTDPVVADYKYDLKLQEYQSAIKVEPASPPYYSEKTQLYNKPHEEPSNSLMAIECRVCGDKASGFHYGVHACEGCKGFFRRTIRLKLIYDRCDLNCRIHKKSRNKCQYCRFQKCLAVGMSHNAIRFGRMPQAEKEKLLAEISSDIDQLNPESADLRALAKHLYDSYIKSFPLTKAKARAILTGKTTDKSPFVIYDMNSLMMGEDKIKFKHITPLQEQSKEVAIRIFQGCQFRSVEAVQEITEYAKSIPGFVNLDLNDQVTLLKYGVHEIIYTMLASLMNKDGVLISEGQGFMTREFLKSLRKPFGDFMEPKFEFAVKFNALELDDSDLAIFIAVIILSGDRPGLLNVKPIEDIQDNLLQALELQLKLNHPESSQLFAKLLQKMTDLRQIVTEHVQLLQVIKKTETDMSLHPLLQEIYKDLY
# Sequence of Estrogen receptor (Homo sapiens) (P03372 whole entry, looked up): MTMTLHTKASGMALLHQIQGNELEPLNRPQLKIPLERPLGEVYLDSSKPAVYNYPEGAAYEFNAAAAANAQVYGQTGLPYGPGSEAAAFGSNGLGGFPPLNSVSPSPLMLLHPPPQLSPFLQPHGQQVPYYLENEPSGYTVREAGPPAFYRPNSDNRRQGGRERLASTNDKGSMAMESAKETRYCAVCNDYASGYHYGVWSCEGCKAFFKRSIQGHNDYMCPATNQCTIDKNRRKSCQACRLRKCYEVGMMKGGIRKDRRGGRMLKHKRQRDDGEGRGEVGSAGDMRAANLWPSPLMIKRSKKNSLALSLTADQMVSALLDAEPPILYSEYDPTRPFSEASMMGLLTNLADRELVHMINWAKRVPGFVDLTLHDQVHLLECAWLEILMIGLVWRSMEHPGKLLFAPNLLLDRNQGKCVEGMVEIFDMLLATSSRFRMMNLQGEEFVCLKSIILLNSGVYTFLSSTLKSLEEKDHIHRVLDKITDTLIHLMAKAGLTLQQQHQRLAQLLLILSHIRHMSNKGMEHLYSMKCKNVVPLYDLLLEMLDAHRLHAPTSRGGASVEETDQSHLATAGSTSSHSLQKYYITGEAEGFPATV
# Sequence of Retinoic acid receptor RXR-alpha (Homo sapiens) (P19793 whole entry, looked up, the tested form may be a part): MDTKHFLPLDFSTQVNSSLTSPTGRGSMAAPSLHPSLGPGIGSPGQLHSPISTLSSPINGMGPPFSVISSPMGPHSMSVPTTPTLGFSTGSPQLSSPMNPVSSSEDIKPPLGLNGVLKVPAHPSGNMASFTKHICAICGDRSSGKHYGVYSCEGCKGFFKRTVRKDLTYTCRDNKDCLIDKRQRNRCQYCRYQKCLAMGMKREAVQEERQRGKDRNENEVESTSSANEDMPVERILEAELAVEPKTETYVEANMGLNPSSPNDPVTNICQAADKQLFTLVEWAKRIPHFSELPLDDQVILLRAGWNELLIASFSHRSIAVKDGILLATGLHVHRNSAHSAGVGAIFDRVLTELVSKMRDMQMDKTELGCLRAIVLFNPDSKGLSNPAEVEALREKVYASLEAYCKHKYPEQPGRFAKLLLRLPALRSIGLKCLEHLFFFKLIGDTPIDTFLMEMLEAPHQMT
# Sequence of Bile acid receptor (Homo sapiens) (Q96RI1 whole entry, looked up): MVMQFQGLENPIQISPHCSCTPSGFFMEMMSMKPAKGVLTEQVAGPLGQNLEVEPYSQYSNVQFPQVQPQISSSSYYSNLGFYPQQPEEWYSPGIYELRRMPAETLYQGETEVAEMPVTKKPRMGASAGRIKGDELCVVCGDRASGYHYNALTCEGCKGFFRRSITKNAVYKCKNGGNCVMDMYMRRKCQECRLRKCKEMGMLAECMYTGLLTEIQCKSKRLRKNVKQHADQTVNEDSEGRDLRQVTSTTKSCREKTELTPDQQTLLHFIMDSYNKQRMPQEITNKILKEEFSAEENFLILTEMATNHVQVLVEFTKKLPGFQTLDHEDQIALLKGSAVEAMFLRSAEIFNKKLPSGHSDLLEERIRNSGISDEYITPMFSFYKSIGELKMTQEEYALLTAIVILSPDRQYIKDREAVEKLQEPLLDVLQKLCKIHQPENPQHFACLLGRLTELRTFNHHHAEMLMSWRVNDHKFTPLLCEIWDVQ
smiles,measurement,setting,value
Cc1nc(N(C)C)nc(OC(=O)N(C)C)c1C,outcome,[1],inactive
same,outcome,[2],inactive
same,outcome,[3],inactive
same,outcome,[4],inactive
same,outcome,[5],inactive
same,outcome,[6],inactive
same,outcome,[7],inactive
same,outcome,[8],inactive
C=CCOC(=O)C(C)(C)OC(=O)c1cc(-n2c(=O)cc(C(F)(F)F)n(C)c2=O)ccc1Cl,outcome,[1],inactive
same,outcome,[2],inactive
same,outcome,[4],inactive
same,outcome,[5],inactive
same,outcome,[6],inactive
COc1cc(OC)nc(NC(=O)NS(=O)(=O)c2ncccc2OCC(F)(F)F)n1,outcome,[1],inactive
same,outcome,[2],inactive
same,outcome,[9],inactive
same,outcome,[3],inactive
same,outcome,[5],inactive
same,outcome,[6],inactive
same,outcome,[10],inactive
CCCCOCN(C(=O)CCl)c1c(CC)cccc1CC,AC50,[1],71.3 µM (active)
same,outcome,[2],inactive
same,AC50,[9],50 µM (active)
same,AC50,[3],75.1 µM (active)
same,outcome,[4],inactive
same,AC50,[5],76.8 µM (active)
same,outcome,[5],inactive
same,outcome,[6],inactive
Cc1c(COC(=O)[C@@H]2[C@H](/C=C(\Cl)C(F)(F)F)C2(C)C)cccc1-c1ccccc1,outcome,[1],inactive
same,outcome,[2],inactive
same,outcome,[9],inactive
same,outcome,[3],inactive
same,outcome,[4],inactive
same,outcome,[5],inactive
same,outcome,[6],inactive
same,outcome,[8],inactive
COCc1cnc(C2=NC(C)(C(C)C)C(=O)N2)c(C(=O)O)c1 (configuration not stated),outcome,[1],inactive
same,outcome,[2],inactive
same,outcome,[3],inactive
same,outcome,[4],inactive
same,outcome,[5],inactive
same,outcome,[6],inactive
same,outcome,[10],inactive
same,outcome,[7],inactive
same,outcome,[8],inactive
Cc1ccc(N=CN(C)C=Nc2ccc(C)cc2C)c(C)c1,outcome,[1],inactive
same,outcome,[2],inactive
same,AC50,[4],50 µM (active)
same,AC50,[5],80.8 µM (active) and 31.9 µM (active)
same,outcome,[6],inactive
COC(=O)N(C(=O)N1CO[C@@]2(C(=O)OC)Cc3cc(Cl)ccc3C2=N1)c1ccc(OC(F)(F)F)cc1,outcome,[1],inactive
same,outcome,[2],inactive
same,outcome,[4],inactive
same,outcome,[5],inactive
same,outcome,[6],inactive
same,outcome,[10],inactive
CCN(CC)C(=O)C(C)Oc1cccc2ccccc12 (configuration not stated),outcome,[1],inactive
same,outcome,[2],inactive
same,AC50,[9],32.6 µM (active)
same,AC50,[3],31.3 µM (active)
same,outcome,[4],inactive
same,outcome,[5],inactive
same,outcome,[6],inactive
same,outcome,[10],inactive
same,outcome,[8],inactive
CC1(C)C(C(=O)OC(C#N)c2cccc(Oc3ccccc3)c2)C1(C)C (configuration not stated),outcome,[1],inactive
same,outcome,[2],inactive
same,AC50,[9],2.05 µM (active)
same,AC50,[3],5.39 µM (active)
same,outcome,[4],inactive
same,outcome,[5],inactive
same,outcome,[6],inactive
Clc1cccc(C(Cl)(Cl)Cl)n1,outcome,[1],inactive
same,outcome,[2],inactive
same,outcome,[9],inactive
same,outcome,[3],inactive
same,outcome,[4],inactive
same,outcome,[5],inactive
same,outcome,[6],inactive
CCOP(=O)(OCC)Oc1nc(Cl)c(Cl)cc1Cl,outcome,[1],inactive
same,outcome,[2],inactive
same,outcome,[4],inactive
same,AC50,[5],9.87 µM (active)
same,outcome,[5],inactive
same,outcome,[6],inactive
COP(=O)(OC)O/C(C)=C/C(=O)N(C)C,outcome,[1],inactive
same,outcome,[2],inactive
same,outcome,[4],inactive
same,outcome,[5],inactive
same,outcome,[6],inactive
CCNC(=O)NC(=O)C(C#N)=NOC,outcome,[1],inactive
same,outcome,[2],inactive
same,outcome,[9],inactive
same,AC50,[3],23.1 µM (active)
same,outcome,[4],inactive
same,AC50,[5],29.6 µM (active)
same,outcome,[5],inactive
same,outcome,[6],inactive
same,outcome,[10],inactive
CS(=O)(=O)c1cc(C(F)(F)F)ccc1C(=O)c1cnoc1C1CC1,outcome,[1],inactive
same,outcome,[2],inactive
same,outcome,[4],inactive
same,outcome,[5],inactive
same,outcome,[6],inactive
CC(C)N1C(=O)N(c2ccccc2)CSC1=NC(C)(C)C,outcome,[1],inactive
same,outcome,[2],inactive
same,AC50,[4],74.4 µM (active)
same,outcome,[4],inactive
same,AC50,[5],80.8 µM (active)
same,outcome,[5],inactive
same,outcome,[6],inactive
same,outcome,[10],inactive
CCCCC(O)(Cn1cncn1)c1ccc(Cl)cc1Cl (configuration not stated),outcome,[1],inactive
same,AC50,[2],77.5 µM (active)
same,outcome,[9],inactive
same,AC50,[3],34.9 µM (active)
same,outcome,[6],inactive
same,outcome,[10],inactive
COP(=S)(OC)Oc1ccc([N+](=O)[O-])c(C)c1,outcome,[1],inactive
same,outcome,[2],inactive
same,AC50,[9],21.3 µM (active)
same,AC50,[3],29.8 µM (active)
same,outcome,[4],inactive
same,outcome,[5],inactive
same,outcome,[6],inactive
same,outcome,[10],inactive
same,AC50,[7],6.36 µM (active)
same,outcome,[8],inactive
Cn1c(-c2ccccc2)cc(-c2ccccc2)[n+]1C,outcome,[1],inactive
same,outcome,[2],inactive
same,outcome,[4],inactive
same,outcome,[5],inactive
same,outcome,[6],inactive
Nc1c(Cl)c(Cl)nc(C(=O)O)c1Cl,outcome,[1],inactive
same,outcome,[2],inactive
same,outcome,[4],inactive
same,outcome,[5],inactive
same,outcome,[6],inactive
O=C(O)c1c(Cl)ccc2cc(Cl)cnc12,outcome,[1],inactive
same,outcome,[2],inactive
same,outcome,[9],inactive
same,outcome,[3],inactive
same,outcome,[4],inactive
same,outcome,[5],inactive
same,outcome,[6],inactive
COCC(=O)N(c1c(C)cccc1C)C(C)C(=O)OC (configuration not stated),outcome,[1],inactive
same,outcome,[2],inactive
same,outcome,[9],inactive
same,outcome,[3],inactive
same,outcome,[4],inactive
same,outcome,[5],inactive
same,outcome,[6],inactive
same,outcome,[8],inactive
CCCN(CC)CC1COC2(CCC(C(C)(C)C)CC2)O1 (configuration not stated),outcome,[1],inactive
same,outcome,[2],inactive
same,AC50,[4],50 µM (active)
same,outcome,[4],inactive
same,outcome,[5],inactive
same,AC50,[7],0.202 µM (active)
same,AC50,[8],0.131 µM (active)
CO/N=C(/C1=NOCCO1)c1ccccc1Oc1ncnc(Oc2ccccc2Cl)c1F,outcome,[1],inactive
same,outcome,[2],inactive
same,AC50,[9],12.4 µM (active)
same,AC50,[3],12.7 µM (active)
same,outcome,[4],inactive
same,outcome,[6],inactive
same,outcome,[10],inactive
CCC(C)n1c(=O)[nH]c(C)c(Br)c1=O (configuration not stated),outcome,[1],inactive
same,outcome,[2],inactive
same,outcome,[9],inactive
same,outcome,[3],inactive
same,outcome,[4],inactive
same,outcome,[5],inactive
same,outcome,[6],inactive
same,outcome,[10],inactive
same,outcome,[8],inactive
C=C(C)CN(CC)c1c([N+](=O)[O-])cc(C(F)(F)F)cc1[N+](=O)[O-],outcome,[1],inactive
same,AC50,[2],12.1 µM (active)
same,outcome,[4],inactive
same,outcome,[5],inactive
same,outcome,[6],inactive
COc1ccc(-c2ccccc2)cc1NNC(=O)OC(C)C,outcome,[1],inactive
same,outcome,[2],inactive
same,outcome,[9],inactive
same,outcome,[3],inactive
same,outcome,[4],inactive
same,outcome,[5],inactive
same,outcome,[6],inactive
CCOc1cc(C(C)(C)C)ccc1C1COC(c2c(F)cccc2F)=N1 (configuration not stated),outcome,[1],inactive
same,outcome,[2],inactive
same,AC50,[9],1.27 µM (active)
same,AC50,[3],31.6 µM (active)
same,outcome,[4],inactive
same,AC50,[5],18.5 µM (active) and 20.6 µM (active)
same,outcome,[6],inactive
CNC(=O)N(C)c1nnc(C(C)(C)C)s1,outcome,[1],inactive
same,outcome,[2],inactive
same,outcome,[4],inactive
same,outcome,[5],inactive
same,outcome,[6],inactive
O=c1n(Cl)c(=O)n(Cl)c(=O)n1Cl,outcome,[1],inactive
same,outcome,[2],inactive
same,outcome,[4],inactive
same,outcome,[5],inactive
same,outcome,[6],inactive
CS(=O)(=O)c1ccc(C(=O)C2C(=O)CCCC2=O)c([N+](=O)[O-])c1,outcome,[1],inactive
same,outcome,[2],inactive
same,outcome,[9],inactive
same,outcome,[3],inactive
same,outcome,[4],inactive
same,outcome,[6],inactive
same,outcome,[10],inactive
CSC(=O)c1c(C(F)F)nc(C(F)(F)F)c(C(=O)SC)c1CC(C)C,outcome,[1],inactive
same,outcome,[2],inactive
same,outcome,[4],inactive
same,AC50,[5],69.6 µM (active)
same,outcome,[5],inactive
same,outcome,[6],inactive
O=P(O)(O)CCCl,outcome,[1],inactive
same,outcome,[2],inactive
same,outcome,[9],inactive
same,outcome,[3],inactive
same,outcome,[4],inactive
same,outcome,[5],inactive
same,outcome,[6],inactive
CC(C)=CC1C(C(=O)OCc2coc(Cc3ccccc3)c2)C1(C)C (configuration not stated),outcome,[1],inactive
same,outcome,[2],inactive
same,AC50,[9],39.6 µM (active)
same,outcome,[3],inactive
same,outcome,[4],inactive
same,AC50,[5],20.3 µM (active)
same,outcome,[6],inactive
